Bioassay records from PubChem BioAssay.
A selection: hits, their analogues and other compounds. The true share with any hit is near 11%.
HEK cytotox = Cytotoxic Profiling in HEK 293 Cell Line of Diverse Libraries Using Quantitative High-Throughput Screening | HEK 293 viability, ATP luminescence (CellTiter-Glo), 48-72 h | Potency, µM (doses to about 115 µM), for inactives: at the top dose activity change, negative = cytotoxicity, hits mostly inhibitors | 6.6% of 94,000 active | AID 1345083, 2018; also: nearly all actives have a fitted effect of over 60% in size
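CellTiter-Glo luminescence (cellular ATP) was read after 48 or 72 hr of compound exposure at 37 degree Celsius. Cells were HEK 293 plated at 250 cells/well.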
FLuc inh = Firefly luciferase inhibition profiling of diverse chemical library using quantitative high-throughput screening; Potency, µM (titrated, usually from 115 µM), usual class: inhibitors; 2.5% of 76,000 active; Luciferin 4-monooxygenase (Photinus pyralis), P08659; purified P. pyralis luciferase, luminescence, biochemical; AID 1347043, 2019; also: nearly all actives have a fitted effect of over 65% in size
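Luminescence read by CCD imager after adding enzyme (10nM final) to wells holding compound, titrated in qHTS. Substrates 10uM each D-luciferin and ATP; buffer 50mM Tris acetate pH 7.5, 10mM Mg acetate, Tween-20, BSA.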
hNpr1 antagonist = Natriuretic polypeptide receptor (hNpr1) antagonism - Primary qHTS; Potency, µM (titrated, usually from 46.3 µM), for inactives: top-dose activity change, negative = inhibition, hits mostly inhibitors; Atrial natriuretic peptide receptor 1 (Homo sapiens), P16066; 1.6% of 76,000 active; HEK293 hNpr1 GloSensor cGMP, ANP-stimulated luminescence; calls by dose curve; also: nearly all actives have a fitted effect of over 60% in size
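HEK293 cells stably expressing human Npr1 and cGMP GloSensor pGS-40F, loaded 2 h with 2% GloSensor reagent, given compound 30 min at room temperature. Luminescence read before and 20 min after 0.1 nM hNppA.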
3T3 cytotox = Cytotoxic Profiling in NIH 3T3 Cell Line of Diverse Libraries Using Quantitative High-Throughput Screening. 4.3% of 94,000 active. NIH 3T3 viability, CellTiter-Glo ATP luminescence, 48-72 h. AID 1345082, 2018. Potency, µM (titrated, usually from 96.7 µM), inactives show at the top dose activity change, negative = cytotoxicity, hits mostly inhibitors; also: nearly all actives have a fitted effect of over 55% in size
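Mouse fibroblast NIH 3T3 cells, 400 per well, received compound via pintool and were incubated for 48 or 72 hr prior to CellTiter-Glo ATP luminescence measurement.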
Numbers without * were called inactive; i = inactive; ? = inconclusive; . = not tested or not shown; ! = not active in a repeat; [ ] = another dose, or the depositor's remark. Unless noted, calls follow the shape of the dose curve; as a rule, active = well fitted curve in the direction sought with a large enough effect; inconclusive = small, poorly fitted or top-dose-only effect, or another doubt; inactive = no such curve, though single readings can be large; an effect the other way counts as inactive or inconclusive. % is scaled to controls: 0 for no effect and ±100 for the full control effect; potency is read from the fitted curve at half-maximal effect.

SMILES	HEK cytotox	FLuc inh	hNpr1 antagonist	3T3 cytotox
O=C(NC(C(=O)N1CCCC1)C1CCN(C(=O)c2cccc(F)c2)CC1)c1ccccc1 (centres undefined)	i	i	0%	4%
OCCc1ccc(Nc2cnc3ccc(-c4cccc(CO)c4)nn23)cc1	?	?	-3%[70.6 µM]	?
Cc1ncccc1-c1nc2cc(C(=O)NCCCc3ccccc3)ccc2o1	79µM*	.	.	50µM*
COc1ccccc1C(=O)N1CCN(C(=O)c2nc3cccnc3n(-c3ccccc3OC)c2=O)CC1	-2%	.	.	-8%
Cc1ccc(C(=O)N[C@H]2CO[C@H]3[C@@H]2OC[C@@H]3Nc2nccc(-c3ccc4c(c3)OCO4)n2)cc1	?	i	2%	?
O=C(c1ccn(C(F)F)n1)N1CCc2nc(-c3ccc(Cl)cc3)[nH]c2C1	89µM*	?	0%	?
COC(=O)CNC(=O)C1CCN(c2nccc(Nc3ccccc3Cl)n2)CC1	-18%	.	.	-20%
COCCN1CCN(C[C@@H]2C=C(C)[C@H](Cc3nnc(COc4ccc(F)cc4)o3)C[C@H]2C(C)C)CC1	-33%	i	-8%	?
Cc1ccc(-c2cc(N3CCCN(C(=O)COc4ccc(F)cc4)CC3)n[nH]2)cc1C	?	i	-18%	?
COc1ccc(-c2noc([C@@H]3Cc4nc[nH]c4CN3C(=O)Nc3ccc(C)cc3)n2)cc1	?	18µM*	?	?
COC[C@@H]1CN(S(=O)(=O)c2ccc(F)cc2F)C[C@H]1C(N)=O	2%	i	0%	i
O=C(Nc1ccc(F)c(Cl)c1)C1=NO[C@@H]2CN(CCc3ccccc3)C[C@H]12	112µM*	i	-1%[70.6 µM]	?
CN1C(=O)CCC2(CNC(=O)c3ccccc3F)CCC=C12 (centres undefined)	i	.	.	-8%
O=c1[nH]c(C2CCCN(Cc3cccc(-c4ccsc4)c3)C2)nc2ccc(F)cc12 (centres undefined)	22µM*	i	-21%	28µM*!
Cc1cn2nc(C(=O)N3CCC(NC(=O)c4nccc5ccccc45)CC3)cc2c(=O)[nH]1	?	i	20%	?
CN1C[C@@H](NC(=O)c2cccs2)C[C@H]1c1nc(-c2ccc(F)cc2)no1	89µM*	i	-30%[70.6 µM]	?
CCOc1ccc2c(n1)CCN(C(=O)NCC(C)C)C2	-17%	?	6%	-20%
CC(C)CN1CCN(C(=O)C2(CCO)CC23CCOCC3)CC1 (centres undefined)	1%	i	2%	2%
COc1ccc(C(=O)N2CCC3(CC2)N=C(c2ccccc2)NO3)cc1F	-7%	i	-8%	-14%
CC(=O)Nc1ccc(CN2C(=O)OC3(CCN(C(=O)C(C)C)CC3)C2(C)c2ccccc2)cc1 (centres undefined)	?	i	2%	?
CC(C)c1nc2c(c(-c3ccc(O)cc3)n1)CN(Cc1cccc(C(F)(F)F)c1)CC2	32µM*	i	-8%	22µM*
COc1cccc(S(=O)(=O)N2CCCC(c3nc(C(C)C)no3)CCNC(=O)CC2)c1 (centres undefined)	i	i	6%	-6%
COCCCNC(=O)c1cccc2c1CCN2C(=O)Nc1cccc(C)c1	?	0.32µM*	2µM*	?
O=C(NCc1ccc(F)cc1)c1cn2cc(-c3ccc(C(F)(F)F)cc3)sc2n1	50µM*	.	.	?
Cc1nc(-c2ccccc2)n(CC(=O)Nc2cccc(Cl)c2)c(=O)c1CCO	25µM*	i	?	?
CC(C)C[C@@H]1N[C@H](C(=O)NCCN(C)C)Cc2c[nH]c3cccc1c23	100µM*	i	1%[70.6 µM]	56µM*
O=C1CN(Cc2ccc(-c3ccsc3)cc2)CCN1c1cc(Cl)ncn1	35µM*	i	?	?
C[S+](=O)([O-])c1ccc(-c2ncc3c(n2)OCCN(c2ccccc2)C3=O)cc1	?	?	3%[70.6 µM]	?
Cc1c(CN2CCCC(CNC(=O)c3cccc4ccccc34)C2)[nH]c2ccccc12 (centres undefined)	18µM*	i	-3%	20µM*
Cc1cc(C(=O)NC[C@@H]2CC[C@H]3C[C@@H]2C3(C)C)ccc1Cl	?	i	?	35µM*
